The structures appear in SMILES notation. “And” between values parts separate entries of the source, which are not always exact repeats. Identical values can stand only once. Compounds without any hit were thinned out: in the full panel of roughly 79,000, 15% have a hit. Unmarked numbers belong to inactive results. The source made the active and inactive calls. No stated cut-off is given here; in the data, active means growth inhibition above about 70%; inactive means the rest.

Test [1] in a line: NCI Yeast Anticancer Drug Screen. Data for the rad50 strain (AID 155).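 Further: 0% = growth of vehicle-only cultures of the same strain.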 The following applies: S. cerevisiae rad50 strain growth inhibition, active compounds read high; at 50.0 µM unless noted. The gist of the method: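 Genetically altered yeast (DNA repair pathway); compound treatment; growth inhibition vs vehicle ctrl.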
Test [2] is described as follows: NCI Yeast Anticancer Drug Screen. Data for the mec2-1 strain (AID 157). The note with it: S. cerevisiae mec2-1 strain, active compounds read high; at 50.0 µM unless noted. In short, it runs like this:
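Cells of the genetically defined mec2-1 yeast strain are incubated with test compound. Inhibition of growth is calculated against vehicle-treated controls.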

A short description of test [3]: NCI Yeast Anticancer Drug Screen. Data for the sgs1 mgt1 strain (AID 161).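 Further: 0% = growth of cultures given vehicle only.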 The following applies: S. cerevisiae sgs1 mgt1 strain, active compounds read high; at 50.0 µM unless noted. In short, it runs like this: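 Test agents were incubated with a DNA-repair-mutant yeast strain. Growth was then read and compared against vehicle-treated controls.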
The nature of test [4]: NCI Yeast Anticancer Drug Screen. Data for the cln2 rad14 strain (AID 165).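 Further: 0% = growth equal to vehicle treated cultures.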 The following applies: S. cerevisiae cln2 rad14 strain, active compounds read high; at 50.0 µM unless noted. In short, it runs like this:
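The screen exposed genetically defined yeast (cln2 rad14) to test compounds and scored growth inhibition relative to vehicle-treated controls.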

Test [5] in a line: NCI Yeast Anticancer Drug Screen. Data for the bub3 strain (AID 167). The note with it: S. cerevisiae bub3 mutant strain, active compounds read high; at 50.0 µM unless noted. In short, it runs like this: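 Yeast carrying a defined mutation is treated with each compound, and growth is compared with that of vehicle-exposed cells to give inhibition.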
The nature of test [6]: NCI Yeast Anticancer Drug Screen. Data for the mlh1 rad18 strain (AID 175). The note with it: S. cerevisiae mlh1 rad18 strain growth inhibition, active compounds read high; at 50.0 µM unless noted. In short, it runs like this: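 Compound-treated yeast growth, normalised to vehicle controls. Strain bears defined DNA repair mutations.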

As for `c1ccc2c(c1)OC1OC2Oc2ccccc21`, the growth inhibition in test [1] was -25.8% and -10.4%; in test [2], -39.1% and -3.85%; in test [3] it was -26.3% and 7.8%; in test [4] it was 1.6% and -6.05%; in test [5], -57.5% and 8.1%; in test [6], -28.9% and 11.8%.

In the case of `CC1=C(c2ccccc2)OC(c2ccccc2)=C[P+]1(c1ccccc1)c1ccccc1`, the growth inhibition was 97.8% (active) in test [1]; 99.5% (active) in test [2]; 99.4% (active) in test [3]; 99.3% (active) in test [4]; 99.3% (active) in test [5]; 99.2% (active) in test [6].

With `N#C/C=C\c1ccc(-c2cc(C(F)(F)F)cc(C(F)(F)F)c2)o1`, the growth inhibition is -49% in test [1]; -22.6% in test [2]; -42.5% in test [3]; 3.65% in test [4]; 10.8% in test [5]; -57.5% in test [6].

For the molecule `O=CC(NC(=O)N(CCCl)N=O)C(O)C(O)C(O)CO` (centres undefined), the growth inhibition in test [1] was -8%; in test [2] it was -2.3%; in test [3], 2.15%; in test [4], -1.7%; in test [5], -4.95%; in test [6] it was 5.75%.

On to `Cc1cc(Nc2nnc(-c3cccnc3Oc3ccccc3)s2)ccc1Br`, for which the growth inhibition in test [1] is 1.25%; in test [2], -6.85%; in test [3], -11.6%; in test [4], 16.7%; in test [5], 0.5%; in test [6], -5.35%.

With `CC(=O)OCC1OC(n2c(-c3ccccc3)c(N=Nc3ccc(C)cc3)c(C)c(C#N)c2=S)C(OC(C)=O)C(OC(C)=O)C1OC(C)=O` (centres undefined), the growth inhibition is -22.6% in test [1]; -25.1% in test [2]; -22.9% in test [3]; 4.05% in test [4]; -4.9% in test [5]; 1.1% in test [6].

Turning to `CCOC(=O)c1ccc(O)c(NC(C)=O)c1`, the growth inhibition was -11.7% in test [1]; 18.1% in test [2]; 0.15% in test [3]; -42.5% in test [4]; 10% in test [5]; -7.15% in test [6].

On to `CC(=O)CC(=O)ON(C)C(=O)Cc1ccccc1`, for which the growth inhibition is 29.6% in test [1]; 15.2% in test [2]; -2.75% in test [3]; -4.4% in test [4]; -6.1% in test [5]; -8.35% in test [6].

As for `O=C(Oc1ccccc1)C(=O)Oc1ccccc1`, the growth inhibition in test [1] was -20.6%; in test [2], -24.9%; in test [3] it was -8.75%; in test [4], -15.4%; in test [5], -0.1%; in test [6], 6.4%.

Take `CCc1cc(C(=O)OC/C(C)=N/O)c2ccccc2n1`: the growth inhibition in test [1] was -18.8%; in test [2] it was -0.65%; in test [3] it was -10.1%; in test [4], -18.4%; in test [5] it was 30.4%; in test [6], -22.6%.

Consider `C[N+]1(C)N=C([O-])N(c2ccccc2Cl)C1=O`, for which the growth inhibition in test [1] is 21.4%; in test [2] it was -27.4%; in test [3] it was -6.6%; in test [4] it was -37.5%; in test [5] it was 1.15%; in test [6] it was 18.1%.

On to `COc1cc2c3cc1Oc1cc(ccc1O)C[C@@H]1c4c(cc(OC)c(O)c4Oc4ccc(cc4)C[C@@H]3[N+](C)(C)CC2)CC[N+]1(C)C`, for which the growth inhibition was -23.2% in test [1]; -43.1% in test [2]; -40.4% in test [3]; 68.6% in test [4]; -35.6% in test [5]; 6.7% in test [6].

Consider `CCN(CC)CCC(=O)c1ccccc1`, for which the growth inhibition was -7.5% in test [1]; -4.25% in test [2]; -8.45% in test [3]; -7.25% in test [4]; -20.1% in test [5]; -7.85% in test [6].

As for `CCC(C)(C)NC(N)=O`, the growth inhibition in test [1] was 13.1%; in test [2], 22.6%; in test [3], 8.55%; in test [4], -34.2%; in test [5], 8.55%; in test [6], 23.7%.

For the molecule `CCOC(=O)O/C(C)=C\c1ccc(Cl)cc1`, the growth inhibition in test [1] was 2.45%; in test [2] it was -2.65%; in test [3], -12.4%; in test [4], -50.4%; in test [5] it was -34.9%; in test [6], 7.05%.

As to `Cc1nc2cnc(=Nc3ccccc3)nc-2n(-c2ccccc2)c1C`, the growth inhibition was -1.15% in test [1]; -1.55% in test [2]; -0.65% in test [3]; 56.9% in test [4]; 5.15% in test [5]; -7.9% in test [6].

`COC(=O)C(=O)C1CCCC(C)(c2ccccc2)C1` (centres undefined): the growth inhibition in test [1] was -0.1%; in test [2], 2.05%; in test [3], -5.05%; in test [4], 0.2%; in test [5], 1.7%; in test [6] it was -4.7%.

As to `COC(=O)c1ccccc1NC(=O)c1c(-c2ccccc2Cl)noc1C`, the growth inhibition in test [1] is 72% (active); in test [2], 67.8%; in test [3], 88.6% (active); in test [4], 46.9%; in test [5], 77.2% (active); in test [6], 54.9%.

Take `Cc1ccc(N2CC(=O)N3CCCC(C)N3C(=O)C2)cc1` (centres undefined): the growth inhibition is 26% in test [1]; 8.85% in test [2]; 14.8% in test [3]; 15.8% in test [4]; 7.05% in test [5]; 10.4% in test [6].
